Holding throughout (assay): DAPPL (digital affinity profiling via proximity ligation, sequencing); 10 mM Tris-HCl pH 7.5, 50 mM NaCl, 1 mM DTT, 4% glycerol, room temperature, 30 min; GST-TFs on glutathione beads, 16-mer random dsDNA library, 0.1% formaldehyde crosslink after washing; high values mean tight binding
One assay concerns the target T1, FEV (Homo sapiens, UniProt Q99581 1-238).
T1 sequence: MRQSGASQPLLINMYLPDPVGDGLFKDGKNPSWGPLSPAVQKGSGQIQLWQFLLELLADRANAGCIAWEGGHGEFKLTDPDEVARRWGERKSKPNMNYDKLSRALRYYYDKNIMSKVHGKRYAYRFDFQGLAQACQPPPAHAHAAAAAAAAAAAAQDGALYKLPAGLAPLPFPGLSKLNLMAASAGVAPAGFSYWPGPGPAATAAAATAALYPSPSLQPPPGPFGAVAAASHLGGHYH
The note with it: protein: recombinant; tags: N-terminal GST; dsDNA, one strand shown. In outline: (§1)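 Pools were built from human transcription factors expressed in yeast as GST fusions, captured on glutathione beads and DNA-barcoded, along with a tag-only sample. Incubation with 200 nmole of a 16-mer random double-stranded DNA library lasted 30 min at room temperature in Tris/NaCl/DTT/glycerol buffer, and was followed by washing, 0.1% formaldehyde crosslinking, proximity ligation, PCR amplification and Illumina NextSeq500 sequencing. Binding signal is the quotient of each hexamer's read frequency for a factor and its frequency for the tag-only sample.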

The target of another assay is ETV5 (Homo sapiens, UniProt P41161 1-510). The settings on record: protein: recombinant; tags: N-terminal GST; dsDNA, one strand shown. An outline of the steps:
as §1

The next assay addresses HSF1 (Homo sapiens, UniProt Q00613 1-529). The note with it: protein: recombinant; tags: N-terminal GST; chain copies: 3; dsDNA, one strand shown. In outline:
as §1

The target of another assay is T2, SPIC (Homo sapiens, UniProt Q8N5J4 1-248).
T2 sequence: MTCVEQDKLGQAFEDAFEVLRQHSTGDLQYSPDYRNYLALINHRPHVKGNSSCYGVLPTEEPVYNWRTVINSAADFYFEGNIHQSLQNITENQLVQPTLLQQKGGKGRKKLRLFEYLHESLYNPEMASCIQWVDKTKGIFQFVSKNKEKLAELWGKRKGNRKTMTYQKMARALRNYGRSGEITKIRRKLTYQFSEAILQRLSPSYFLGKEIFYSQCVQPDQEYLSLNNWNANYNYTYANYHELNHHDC
The note with it: protein: recombinant; tags: N-terminal GST; dsDNA, one strand shown. In outline:
as §1

For the next assay, the target named is ELF4 (Homo sapiens, UniProt Q99607 1-663). The note with it: protein: recombinant; tags: N-terminal GST; dsDNA, one strand shown. In outline: as §1
The target in the next assay is T3, ELK4 (Homo sapiens, UniProt P28324-2 1-405).
T3 sequence: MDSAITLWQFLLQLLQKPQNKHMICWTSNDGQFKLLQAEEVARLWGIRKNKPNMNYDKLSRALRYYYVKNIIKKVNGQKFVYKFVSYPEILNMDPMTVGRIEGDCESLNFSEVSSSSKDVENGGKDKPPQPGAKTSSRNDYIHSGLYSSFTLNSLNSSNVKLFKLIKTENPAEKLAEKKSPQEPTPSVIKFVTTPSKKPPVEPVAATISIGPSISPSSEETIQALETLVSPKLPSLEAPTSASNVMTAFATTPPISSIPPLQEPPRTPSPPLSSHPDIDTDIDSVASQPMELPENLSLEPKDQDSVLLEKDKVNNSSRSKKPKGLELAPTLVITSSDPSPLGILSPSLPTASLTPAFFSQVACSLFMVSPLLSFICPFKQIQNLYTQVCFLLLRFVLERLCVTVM
The note with it: protein: recombinant; tags: N-terminal GST; dsDNA, one strand shown. An outline of the steps: as §1

Another assay concerns the target T4, ETV2 (Homo sapiens, UniProt O00321 1-342).
T4 sequence: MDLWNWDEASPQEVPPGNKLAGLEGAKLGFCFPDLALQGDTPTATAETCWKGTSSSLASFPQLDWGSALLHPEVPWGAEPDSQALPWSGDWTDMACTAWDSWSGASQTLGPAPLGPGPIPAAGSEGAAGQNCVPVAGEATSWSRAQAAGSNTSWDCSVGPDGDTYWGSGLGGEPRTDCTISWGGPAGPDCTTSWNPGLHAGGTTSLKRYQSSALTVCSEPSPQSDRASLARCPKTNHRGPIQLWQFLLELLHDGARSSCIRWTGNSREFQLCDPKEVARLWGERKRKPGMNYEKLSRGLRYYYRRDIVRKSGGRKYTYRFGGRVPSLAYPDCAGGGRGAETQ
The settings on record: protein: recombinant; tags: N-terminal GST; dsDNA, one strand shown. An outline of the steps: as §1

In the next assay the target is T5, ELF3 (Homo sapiens, UniProt P78545 1-371).
T5 sequence: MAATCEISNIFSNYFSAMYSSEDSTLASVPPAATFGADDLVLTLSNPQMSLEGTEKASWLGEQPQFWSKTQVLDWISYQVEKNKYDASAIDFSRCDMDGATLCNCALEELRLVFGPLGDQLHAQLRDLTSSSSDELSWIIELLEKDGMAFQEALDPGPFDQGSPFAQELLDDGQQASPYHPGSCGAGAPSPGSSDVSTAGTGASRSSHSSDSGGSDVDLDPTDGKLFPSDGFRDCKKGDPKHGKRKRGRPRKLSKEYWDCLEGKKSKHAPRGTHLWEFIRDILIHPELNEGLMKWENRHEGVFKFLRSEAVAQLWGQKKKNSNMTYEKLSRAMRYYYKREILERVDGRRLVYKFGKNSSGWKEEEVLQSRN
The note with it: protein: recombinant; tags: N-terminal GST; dsDNA, one strand shown. In outline:
as §1

The target in a further assay is CRX (Homo sapiens, UniProt O43186 1-299). The settings on record: protein: recombinant; tags: N-terminal GST; dsDNA, one strand shown. In outline:
as §1

A further assay concerns the target ETV1 (Homo sapiens, UniProt P50549 1-477). The note with it: protein: recombinant; tags: N-terminal GST; dsDNA, one strand shown. In outline: as §1
A further assay deals with T6, ERF (Homo sapiens, UniProt P50548 1-548).
T6 sequence: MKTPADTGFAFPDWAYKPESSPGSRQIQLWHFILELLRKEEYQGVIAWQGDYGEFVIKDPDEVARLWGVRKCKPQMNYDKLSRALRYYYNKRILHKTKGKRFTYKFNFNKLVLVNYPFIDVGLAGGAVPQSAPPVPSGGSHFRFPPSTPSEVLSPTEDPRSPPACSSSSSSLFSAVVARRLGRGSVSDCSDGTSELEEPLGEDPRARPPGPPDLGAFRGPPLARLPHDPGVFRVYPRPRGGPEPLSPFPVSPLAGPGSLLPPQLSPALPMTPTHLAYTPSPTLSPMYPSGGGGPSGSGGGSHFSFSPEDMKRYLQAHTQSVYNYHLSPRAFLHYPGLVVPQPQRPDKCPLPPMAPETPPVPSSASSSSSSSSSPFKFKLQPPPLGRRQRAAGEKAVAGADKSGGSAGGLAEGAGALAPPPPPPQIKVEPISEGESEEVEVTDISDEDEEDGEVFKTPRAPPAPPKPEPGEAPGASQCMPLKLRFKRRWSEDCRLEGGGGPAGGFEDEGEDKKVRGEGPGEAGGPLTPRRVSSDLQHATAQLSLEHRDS
The note with it: protein: recombinant; tags: N-terminal GST; dsDNA, one strand shown. An outline of the steps:
as §1

A further assay deals with T7, ETV3L (Homo sapiens, UniProt Q6ZN32 1-361).
T7 sequence: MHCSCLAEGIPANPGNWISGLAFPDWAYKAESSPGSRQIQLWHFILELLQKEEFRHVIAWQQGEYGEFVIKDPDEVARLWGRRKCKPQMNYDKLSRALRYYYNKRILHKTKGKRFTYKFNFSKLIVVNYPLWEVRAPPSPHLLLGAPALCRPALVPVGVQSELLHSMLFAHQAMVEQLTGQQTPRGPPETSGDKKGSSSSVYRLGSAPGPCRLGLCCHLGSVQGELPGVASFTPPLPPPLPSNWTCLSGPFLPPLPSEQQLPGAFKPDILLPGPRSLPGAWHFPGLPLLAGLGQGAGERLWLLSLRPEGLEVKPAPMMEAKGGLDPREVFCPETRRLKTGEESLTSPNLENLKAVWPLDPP
The note with it: protein: recombinant; tags: N-terminal GST; dsDNA, one strand shown. An outline of the steps: as §1

In a further assay the target is T8, ETS2 (Homo sapiens, UniProt P15036 1-469).
T8 sequence: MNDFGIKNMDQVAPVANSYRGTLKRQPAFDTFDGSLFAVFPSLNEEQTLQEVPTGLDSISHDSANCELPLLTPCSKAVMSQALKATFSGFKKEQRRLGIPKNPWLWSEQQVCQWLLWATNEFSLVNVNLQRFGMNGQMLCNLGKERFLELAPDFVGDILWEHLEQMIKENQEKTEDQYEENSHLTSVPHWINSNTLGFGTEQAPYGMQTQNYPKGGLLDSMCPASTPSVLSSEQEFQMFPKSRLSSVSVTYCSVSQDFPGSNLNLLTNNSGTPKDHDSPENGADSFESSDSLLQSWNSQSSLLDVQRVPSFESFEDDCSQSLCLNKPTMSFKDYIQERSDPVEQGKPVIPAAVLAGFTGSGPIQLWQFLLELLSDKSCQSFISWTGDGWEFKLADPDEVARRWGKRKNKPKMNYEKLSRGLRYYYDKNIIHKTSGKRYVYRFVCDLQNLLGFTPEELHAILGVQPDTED
The settings on record: protein: recombinant; tags: N-terminal GST; dsDNA, one strand shown. An outline of the steps:
as §1

The next assay has as its target T9, SPDEF (Homo sapiens, UniProt O95238 1-335).
T9 sequence: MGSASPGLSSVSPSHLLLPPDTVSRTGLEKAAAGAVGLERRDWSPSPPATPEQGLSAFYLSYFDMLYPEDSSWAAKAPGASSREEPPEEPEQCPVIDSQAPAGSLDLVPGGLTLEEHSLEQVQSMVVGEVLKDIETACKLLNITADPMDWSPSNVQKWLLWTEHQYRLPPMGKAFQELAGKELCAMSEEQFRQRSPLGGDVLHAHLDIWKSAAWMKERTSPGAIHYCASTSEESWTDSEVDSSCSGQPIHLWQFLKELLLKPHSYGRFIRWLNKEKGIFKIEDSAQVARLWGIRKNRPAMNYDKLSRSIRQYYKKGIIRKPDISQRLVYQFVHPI
The settings on record: protein: recombinant; tags: N-terminal GST; dsDNA, one strand shown. In outline:
as §1

The next assay concerns the target T10, ETV7 (Homo sapiens, UniProt Q9Y603 1-341).
T10 sequence: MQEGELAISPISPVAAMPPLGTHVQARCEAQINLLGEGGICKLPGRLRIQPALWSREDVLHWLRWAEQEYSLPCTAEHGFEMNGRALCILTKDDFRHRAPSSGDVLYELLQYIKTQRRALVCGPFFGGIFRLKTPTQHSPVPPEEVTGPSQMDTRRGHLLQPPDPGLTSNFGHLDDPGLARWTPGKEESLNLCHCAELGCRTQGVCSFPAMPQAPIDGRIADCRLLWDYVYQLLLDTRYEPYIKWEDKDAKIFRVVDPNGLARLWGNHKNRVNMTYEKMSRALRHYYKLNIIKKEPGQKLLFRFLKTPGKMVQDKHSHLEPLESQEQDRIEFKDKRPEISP
The note with it: protein: recombinant; tags: N-terminal GST; dsDNA, one strand shown. In outline:
as §1

Another assay deals with T11, ELF5 (Homo sapiens, UniProt Q9UKW6-2 1-255).
T11 sequence: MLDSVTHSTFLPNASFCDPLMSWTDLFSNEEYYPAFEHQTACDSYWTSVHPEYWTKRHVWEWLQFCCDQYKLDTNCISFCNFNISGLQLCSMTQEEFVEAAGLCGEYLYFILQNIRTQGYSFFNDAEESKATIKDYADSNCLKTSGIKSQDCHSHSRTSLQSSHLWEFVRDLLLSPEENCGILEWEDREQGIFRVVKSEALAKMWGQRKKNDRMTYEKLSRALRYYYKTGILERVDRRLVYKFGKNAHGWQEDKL
The note with it: protein: recombinant; tags: N-terminal GST; dsDNA, one strand shown. In outline: as §1

For the next assay, the target named is T12, ETV3 (Homo sapiens, UniProt P41162-2 1-143).
T12 sequence: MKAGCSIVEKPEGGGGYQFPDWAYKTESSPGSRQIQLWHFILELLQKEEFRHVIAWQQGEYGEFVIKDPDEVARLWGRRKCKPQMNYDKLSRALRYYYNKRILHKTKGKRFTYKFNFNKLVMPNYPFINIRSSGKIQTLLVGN
The settings on record: protein: recombinant; tags: N-terminal GST; dsDNA, one strand shown. In outline:
as §1

The target of another assay is ETV6 (Homo sapiens, UniProt P41212 1-452). The settings on record: protein: recombinant; tags: N-terminal GST; dsDNA, one strand shown. In outline: as §1
Chain of ETV6 (P41212 whole entry): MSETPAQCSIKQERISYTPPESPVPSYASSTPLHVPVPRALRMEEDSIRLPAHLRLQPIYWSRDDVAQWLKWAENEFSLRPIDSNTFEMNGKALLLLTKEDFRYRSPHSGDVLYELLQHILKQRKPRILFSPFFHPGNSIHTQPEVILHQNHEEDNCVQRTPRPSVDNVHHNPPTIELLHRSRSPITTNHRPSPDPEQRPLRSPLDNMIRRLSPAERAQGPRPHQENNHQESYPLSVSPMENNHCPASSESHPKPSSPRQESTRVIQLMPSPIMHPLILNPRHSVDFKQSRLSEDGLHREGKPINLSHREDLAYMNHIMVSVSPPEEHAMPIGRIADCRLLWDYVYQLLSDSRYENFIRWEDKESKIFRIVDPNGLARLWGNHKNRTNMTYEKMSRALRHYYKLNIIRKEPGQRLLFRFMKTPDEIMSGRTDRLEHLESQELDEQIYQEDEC

Chain of ETV1 (P50549 whole entry): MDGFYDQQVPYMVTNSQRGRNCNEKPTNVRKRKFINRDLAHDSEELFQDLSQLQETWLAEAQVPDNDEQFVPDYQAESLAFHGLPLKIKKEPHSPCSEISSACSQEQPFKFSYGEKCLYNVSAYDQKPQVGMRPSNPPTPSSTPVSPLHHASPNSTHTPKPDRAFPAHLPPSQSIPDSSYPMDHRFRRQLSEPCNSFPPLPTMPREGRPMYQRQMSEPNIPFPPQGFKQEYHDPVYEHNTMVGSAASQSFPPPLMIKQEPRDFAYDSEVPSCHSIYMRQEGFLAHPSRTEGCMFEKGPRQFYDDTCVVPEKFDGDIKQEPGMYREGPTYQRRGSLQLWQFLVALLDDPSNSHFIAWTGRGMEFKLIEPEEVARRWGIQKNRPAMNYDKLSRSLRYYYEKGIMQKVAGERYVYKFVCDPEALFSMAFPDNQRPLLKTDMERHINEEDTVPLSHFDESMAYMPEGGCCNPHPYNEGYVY
Chain of HSF1 (Q00613 whole entry): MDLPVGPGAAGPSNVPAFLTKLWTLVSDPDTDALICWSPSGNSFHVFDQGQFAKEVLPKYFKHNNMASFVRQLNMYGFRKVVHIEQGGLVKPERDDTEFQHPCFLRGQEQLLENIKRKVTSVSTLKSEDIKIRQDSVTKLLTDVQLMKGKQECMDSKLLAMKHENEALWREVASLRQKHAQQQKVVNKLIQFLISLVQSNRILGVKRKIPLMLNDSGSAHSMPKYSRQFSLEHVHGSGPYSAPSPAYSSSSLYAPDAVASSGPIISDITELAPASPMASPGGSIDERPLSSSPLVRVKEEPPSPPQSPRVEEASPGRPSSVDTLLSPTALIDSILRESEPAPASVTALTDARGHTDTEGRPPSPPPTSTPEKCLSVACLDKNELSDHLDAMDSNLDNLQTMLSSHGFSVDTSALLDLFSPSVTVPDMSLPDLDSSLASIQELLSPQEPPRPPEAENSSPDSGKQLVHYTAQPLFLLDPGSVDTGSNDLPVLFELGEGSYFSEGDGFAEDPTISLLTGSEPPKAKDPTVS
Chain of ETV5 (P41161 whole entry): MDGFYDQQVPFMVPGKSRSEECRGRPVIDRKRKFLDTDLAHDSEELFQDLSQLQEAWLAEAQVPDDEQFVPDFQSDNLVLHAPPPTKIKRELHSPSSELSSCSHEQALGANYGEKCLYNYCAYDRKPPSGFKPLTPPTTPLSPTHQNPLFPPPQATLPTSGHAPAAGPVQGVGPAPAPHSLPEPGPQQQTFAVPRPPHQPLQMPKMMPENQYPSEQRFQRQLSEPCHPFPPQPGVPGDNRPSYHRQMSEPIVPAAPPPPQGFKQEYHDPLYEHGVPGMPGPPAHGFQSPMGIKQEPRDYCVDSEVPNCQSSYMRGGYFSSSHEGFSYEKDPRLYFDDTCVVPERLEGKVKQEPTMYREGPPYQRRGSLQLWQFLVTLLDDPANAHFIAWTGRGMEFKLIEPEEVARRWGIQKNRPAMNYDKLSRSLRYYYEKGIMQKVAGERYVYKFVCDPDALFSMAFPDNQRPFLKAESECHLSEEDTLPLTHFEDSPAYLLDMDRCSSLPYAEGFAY
Chain of CRX (O43186 whole entry): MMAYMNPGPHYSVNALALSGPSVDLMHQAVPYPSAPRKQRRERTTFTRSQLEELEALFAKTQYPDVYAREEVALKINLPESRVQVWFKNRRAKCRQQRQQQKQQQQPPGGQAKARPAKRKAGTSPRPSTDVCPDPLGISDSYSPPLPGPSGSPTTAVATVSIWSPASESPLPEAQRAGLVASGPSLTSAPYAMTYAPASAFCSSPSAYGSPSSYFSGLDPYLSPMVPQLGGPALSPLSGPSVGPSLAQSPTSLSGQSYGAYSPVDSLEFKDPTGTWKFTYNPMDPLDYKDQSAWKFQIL
Chain of ELF4 (Q99607 whole entry): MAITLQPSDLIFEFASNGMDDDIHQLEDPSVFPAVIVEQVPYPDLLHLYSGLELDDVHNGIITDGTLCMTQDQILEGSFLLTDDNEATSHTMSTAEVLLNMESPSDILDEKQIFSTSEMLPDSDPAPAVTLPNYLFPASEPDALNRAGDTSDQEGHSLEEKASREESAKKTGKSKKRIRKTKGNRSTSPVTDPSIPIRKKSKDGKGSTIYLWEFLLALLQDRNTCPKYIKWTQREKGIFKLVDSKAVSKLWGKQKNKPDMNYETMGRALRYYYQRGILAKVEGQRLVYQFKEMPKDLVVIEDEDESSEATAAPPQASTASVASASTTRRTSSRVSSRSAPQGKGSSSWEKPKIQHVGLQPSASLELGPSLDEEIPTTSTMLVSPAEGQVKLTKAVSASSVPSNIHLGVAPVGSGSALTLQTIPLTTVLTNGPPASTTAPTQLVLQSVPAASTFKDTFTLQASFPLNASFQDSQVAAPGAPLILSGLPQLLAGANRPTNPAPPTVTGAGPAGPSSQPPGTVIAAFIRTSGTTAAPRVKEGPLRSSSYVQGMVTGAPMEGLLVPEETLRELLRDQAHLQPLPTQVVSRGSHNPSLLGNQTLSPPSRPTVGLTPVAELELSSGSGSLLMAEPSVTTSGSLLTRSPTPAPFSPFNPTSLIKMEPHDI

TATTGT: the binding signal was 1.26 fold enrichment (6-mer frequency, TF over GST control) with FEV; 1.33 fold enrichment (6-mer frequency, TF over GST control) with ETV5; 1.27 fold enrichment (6-mer frequency, TF over GST control) with HSF1; 1.45 fold enrichment (6-mer frequency, TF over GST control) with SPIC; 1.24 fold enrichment (6-mer frequency, TF over GST control) with ELF4; 1.36 fold enrichment (6-mer frequency, TF over GST control) in the assay with ELK4. In addition, the binding signal with ETV2 is 1.32 fold enrichment (6-mer frequency, TF over GST control); in the assay with ELF3, 1.23 fold enrichment (6-mer frequency, TF over GST control); with CRX it was 1.47 fold enrichment (6-mer frequency, TF over GST control); in the assay with ETV1, 1.25 fold enrichment (6-mer frequency, TF over GST control); in the assay with ERF, 1.44 fold enrichment (6-mer frequency, TF over GST control); in the assay with ETV3L, 1.32 fold enrichment (6-mer frequency, TF over GST control). Moreover, the binding signal is 1.37 fold enrichment (6-mer frequency, TF over GST control) with ETS2; 1.3 fold enrichment (6-mer frequency, TF over GST control) with SPDEF; 1.35 fold enrichment (6-mer frequency, TF over GST control) with ETV7; 1.23 fold enrichment (6-mer frequency, TF over GST control) with ELF5; 1.34 fold enrichment (6-mer frequency, TF over GST control) in the assay with ETV3; 1.33 fold enrichment (6-mer frequency, TF over GST control) in the assay with ETV6.

The values are drawn from PMC7862700, “An all-to-all approach to the identification of sequence-specific readers for epigenetic DNA modifications on cytosine”.
